Source: PubChem BioAssay AID463095 (Sanford-Burnham Center for Chemical Genomics, 2010)
The other results are listed elsewhere or left out. Calls of active or inactive are those of the source.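 Rule for the calls: active = proliferation increase above 40% at any of the four tested concentrations; inactive = the rest.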

Test: MIN6 insulinoma cell replication enhancers – MIN6 cells, mouse, confirmation (AID 463095)
Conditions: MIN6 beta-cell proliferation, ATPlite luminescence, 48 h, cells kept in 0.2% serum, scaled between 0.2% and 10% serum; series mostly up to 50 µM

outcome, inactive:
O=C1c2ccccc2S(=O)(=O)c2cc(N3CCN(c4ccccn4)CC3)ccc21, COc1ccc(-c2nnn(Cc3nc(N)nc(N4CCCCC4)n3)n2)cc1, Cn1cc(CN2CCC(C(O)CCc3ccccc3)CC2)c(-c2ccccc2F)n1 (stereo not drawn)
